From PubChem BioAssay
In the library only some 1.8% were active in any assay of this set; here they are far more common.
RPL19A-GFP yeast – RPL19A-GFP expression modulators in yeast, primary screen, cell-based, S. cerevisiae, multiplex flow cytometry, MLPCN. S. cerevisiae RPL19A-GFP strain, 3 h; hits give low values. percent response vs DMSO, % at 10 µM. 330,000 tested, 0.3% active;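 active = percent response vs DMSO below 50%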;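 note: median channel GFP fluorescence of the barcoded RPL19A-GFP strain; ratio of sample median GFP to plate DMSO average so 100% = DMSO; lower means less RPL19A-GFP as with rapamycin TOR inhibition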
Myeloid diff 2 – induction of myeloid progenitor differentiation, primary screen, cell-based, flow cytometry, MLPCN library. ER-HoxA9 myeloid progenitors, lysozyme-GFP differentiation. calls only at 10 µM. 360,000 tested, 1% active;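 active = normalized GFP-positive differentiation at or above the plate's own cutoff, the solvent-only control mean plus 3 SD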;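 note: cells exposed to compound for four days before flow analysis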
AGP1-GFP MLPCN – modulators of AGP1-GFP expression in yeast TOR pathway, primary screen, cell-based, multiplex flow cytometry, S. cerevisiae, MLPCN library; GFP response vs DMSO, % at 10 µM; 320,000 tested, 0.02% active; 3 h; GFP as percent of DMSO wells;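 active = GFP response relative to DMSO above a set limit, near screen average plus 3 SD, cut at about 150% in these data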;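 note: median GFP channel fluorescence of the gated AGP1 strain per well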
MEP2-GFP yeast – modulators of MEP2-GFP levels in yeast, primary screen, S. cerevisiae, multiplex flow cytometry, MLPCN library | AID 2016, 2009 | 330,000 tested, 0.51% active | S. cerevisiae MEP2-GFP strain, 3 h; 100% = DMSO control level | GFP response vs DMSO, % at 10 µM;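 active = GFP response versus DMSO above a set limit, roughly screen mean plus 3 SD, cut at about 180% in these data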;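 note: median GFP fluorescence of the barcode-gated MEP2-GFP cells per well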
CIT2-GFP yeast – modulators of CIT2-GFP expression in yeast, primary screen, S. cerevisiae, GFP fusion, multiplex flow cytometry, MLPCN library; 320,000 tested, 0.065% active; GFP response vs DMSO, % at 10 µM; S. cerevisiae CIT2-GFP strain, 3 h; 100 means same as DMSO wells;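 active = GFP response relative to DMSO above a set limit, near the screen mean plus 3 SD, cut at about 150% in these data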;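 note: ratio of well median GFP fluorescence to mean of DMSO wells on the plate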
LAP4 TOR yeast – modulators of LAP4-GFP expression in yeast, primary screen, S. cerevisiae, multiplex flow cytometry, MLPCN library; AID 2023, 2009; GFP response vs DMSO, % at 10 µM; 3 h; median GFP as percent of DMSO wells; 320,000 tested, 0.34% active;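 active = GFP response vs DMSO above a set limit, about the screen mean plus 3 SD, cut at about 150% in these data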
Myeloid diff – inducers of myeloid progenitor differentiation, confirmation, cell-based, GFP/Mac1 flow cytometry, cherry pick 01. shares compounds with Myeloid diff 2. ER-HoxA9 myeloid progenitors, GFP/Mac1 double-positive flow. calls only. 2,300 tested, 2% active. AID 651706, 2012;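 active = share of green or green-and-red cells above 9 and 9% in run 1 or 4 and 3% in run 2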
GFP autofluor – flagged as fluorescent in myeloid differentiation counter-screen; shares compounds with Myeloid diff 2; ER-HoxA9 myeloid progenitors, no estrogen, GFP autofluorescence flow cytometry; vehicle wells 0%, positive control 100%; fluorescence response, % (test concentration not listed); 2,300 tested, 7.4% active; AID 651707;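 active = over 5% cells positive for green fluorescent reporter, or over 2% positive for both it and APC stain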;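 note: range taken on the double positive population between DMSO and positive control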
* hit, by the source's call.

Results for CCOc1ccc(N=c2scc(-c3ccc(OC)cc3)n2CCO)cc1 ?
RPL19A-GFP yeast: 97; Myeloid diff 2: inactive; AGP1-GFP MLPCN: 94; MEP2-GFP yeast: 99; CIT2-GFP yeast: 96; LAP4 TOR yeast: 102; Myeloid diff: inactive; GFP autofluor: 0

How did COCCCn1c(SCC(=O)OC2CCCCC2)nnc1-c1ccco1 do in these assays?
RPL19A-GFP yeast: 97; Myeloid diff 2: inactive; AGP1-GFP MLPCN: 99; MEP2-GFP yeast: 100; CIT2-GFP yeast: 101; LAP4 TOR yeast: 92

What do the screens show for `CCOC(=O)Nc1ccc(N2CCOCC2)c(S(=O)(=O)N2CCOCC2)c1`?
RPL19A-GFP yeast: 105; Myeloid diff 2: inactive; AGP1-GFP MLPCN: 88; MEP2-GFP yeast: 96; CIT2-GFP yeast: 84; LAP4 TOR yeast: 68

What do the screens show for `Cc1csc(-c2cc(C(=O)NCc3cc(C(F)(F)F)cc(C(F)(F)F)c3)n[nH]2)c1`?
Myeloid diff 2: active; Myeloid diff: inactive; GFP autofluor: 4

What do the screens show for `O=C(CCC(=O)N1CCOc2ccc(Cl)cc21)NCCCN1CCN(c2ccccc2F)CC1`?
RPL19A-GFP yeast: 95; Myeloid diff 2: inactive; AGP1-GFP MLPCN: 101; MEP2-GFP yeast: 103; CIT2-GFP yeast: 110; LAP4 TOR yeast: 110; Myeloid diff: inactive; GFP autofluor: 0

Results for CCOC(=O)/C=C1\SCC(=O)N1CC(=O)NC12CC3CC(CC(C3)C1)C2 ?
RPL19A-GFP yeast: 99; Myeloid diff 2: active; AGP1-GFP MLPCN: 101; MEP2-GFP yeast: 103; CIT2-GFP yeast: 95; LAP4 TOR yeast: 97; Myeloid diff: inactive; GFP autofluor: 0

How did Cc1ccccc1NC(=S)Nc1ccccn1 do in these assays?
RPL19A-GFP yeast: 98; Myeloid diff 2: inactive; AGP1-GFP MLPCN: 89; MEP2-GFP yeast: 112; CIT2-GFP yeast: 98; LAP4 TOR yeast: 114; Myeloid diff: inactive; GFP autofluor: 1

How did COc1cc(/C=C/c2ccccc2)cc(OC)c1 do in these assays?
Myeloid diff 2: inactive

How did O=C(Cc1ccccc1)NCCc1cccc(Cl)c1 do in these assays?
RPL19A-GFP yeast: 95; Myeloid diff 2: inactive; AGP1-GFP MLPCN: 98; MEP2-GFP yeast: 90; CIT2-GFP yeast: 93; LAP4 TOR yeast: 89

Results for Cc1[nH]n(-c2ccccc2)c(=O)c1C(C[N+](=O)[O-])c1ccc(Cl)cc1 (stereo unspecified) ?
RPL19A-GFP yeast: 107; AGP1-GFP MLPCN: 106; MEP2-GFP yeast: 77; CIT2-GFP yeast: 110; LAP4 TOR yeast: 98

Results for CCn1ccc2cc(OC)ccc2c1=S ?
RPL19A-GFP yeast: 97; Myeloid diff 2: inactive; AGP1-GFP MLPCN: 91; MEP2-GFP yeast: 96; CIT2-GFP yeast: 88; LAP4 TOR yeast: 101

What do the screens show for `C[n+]1ccccc1/C=C/c1ccc2ncccc2c1`?
RPL19A-GFP yeast: 111; Myeloid diff 2: active; AGP1-GFP MLPCN: 106; MEP2-GFP yeast: 117; CIT2-GFP yeast: 107; LAP4 TOR yeast: 104; Myeloid diff: active; GFP autofluor: 0

How did Nc1cc(Nc2ccccc2)ccn1 do in these assays?
RPL19A-GFP yeast: 96; Myeloid diff 2: active; AGP1-GFP MLPCN: 100; MEP2-GFP yeast: 94; CIT2-GFP yeast: 106; LAP4 TOR yeast: 94; Myeloid diff: inactive; GFP autofluor: 2

Results for Cc1cccc(C(=O)NC(=S)NCc2ccccc2)c1 ?
RPL19A-GFP yeast: 99; Myeloid diff 2: inactive; AGP1-GFP MLPCN: 95; MEP2-GFP yeast: 98; CIT2-GFP yeast: 92; LAP4 TOR yeast: 108

How did COn1c(=O)c(-c2ccc(F)cc2)[n+]([O-])c2ccccc21 do in these assays?
RPL19A-GFP yeast: 101; Myeloid diff 2: inactive; AGP1-GFP MLPCN: 96; MEP2-GFP yeast: 99; CIT2-GFP yeast: 91; LAP4 TOR yeast: 85

What do the screens show for `CCOc1ccc(NC(=O)c2cccc3ccccc23)cc1`?
RPL19A-GFP yeast: 98; Myeloid diff 2: active; AGP1-GFP MLPCN: 97; MEP2-GFP yeast: 101; CIT2-GFP yeast: 94; LAP4 TOR yeast: 95; Myeloid diff: inactive; GFP autofluor: 0

How did CN(C)S(=O)(=O)c1cccc(NC(=O)COC(=O)CCc2nc3ccccc3s2)c1 do in these assays?
RPL19A-GFP yeast: 102; Myeloid diff 2: inactive; AGP1-GFP MLPCN: 109; MEP2-GFP yeast: 102; CIT2-GFP yeast: 109; LAP4 TOR yeast: 100; Myeloid diff: inactive; GFP autofluor: 2

What do the screens show for `Cc1nc(N2CCc3ccccc3C2)[nH]c(=O)c1Cc1ccccc1`?
RPL19A-GFP yeast: 104; Myeloid diff 2: inactive; AGP1-GFP MLPCN: 104; MEP2-GFP yeast: 106; CIT2-GFP yeast: 109; LAP4 TOR yeast: 100

What do the screens show for `COC(=O)Nc1ccc2c(c1)N(C(=O)CCN1CCOCC1)c1ccccc1S2`?
RPL19A-GFP yeast: 95; Myeloid diff 2: inactive; AGP1-GFP MLPCN: 90; MEP2-GFP yeast: 99; CIT2-GFP yeast: 90; LAP4 TOR yeast: 95

How did COc1ccc(NC(=O)N(C)C[C@H]2Oc3ccc(NC(=O)CCN4CCOCC4)cc3C(=O)N([C@H](C)CO)C[C@@H]2C)cc1 do in these assays?
Myeloid diff 2: inactive; Myeloid diff: inactive; GFP autofluor: 3

Results for CC(=O)C1=C(O)C=C(c2ccco2)CC1c1ccco1 (stereo unspecified) ?
RPL19A-GFP yeast: 99; Myeloid diff 2: inactive; AGP1-GFP MLPCN: 93; MEP2-GFP yeast: 106; CIT2-GFP yeast: 91; LAP4 TOR yeast: 114; Myeloid diff: inactive; GFP autofluor: 0

Results for O=C(CCS(=O)(=O)c1ccccc1)NC1CCCCC1 ?
RPL19A-GFP yeast: 99; Myeloid diff 2: inactive; AGP1-GFP MLPCN: 102; MEP2-GFP yeast: 98; CIT2-GFP yeast: 98; LAP4 TOR yeast: 91
